Source: PubChem BioAssay (Tox21)
Results filed as inconclusive are left out. A number with no mark means an inactive call. Calls of active or inactive are those of the source. Calls follow the shape of the dose curve; as a rule, active = well fitted inhibition curve with a large enough effect in the repeat runs; inconclusive = weak or mixed curves, or effect the other way; inactive = no such curve, though single readings can be large or run the other way.

Each compound was assayed against Nuclear receptor ROR-gamma (Homo sapiens) (UniProt P51449) (assay: qHTS assay to identify small molecule antagonists of the retinoid-related orphan receptor gamma (ROR-gamma) signaling pathway (AID 1159521; also: nearly all actives have a fitted effect of over 50% in size; as to activity change, negative = inhibition: top concentration of the series differs between compounds)). Conditions: Tet-on RORgamma CHO cells, RORE-luciferase, 16 h; series mostly up to 92.4 µM; activity change, negative = inhibition: at the top concentration.
Description: U.S. Tox21 Program National Center for Advancing Translational Sciences [NCATS] NIH Chemical Genomics Center [NCGC] U.S. Environmental Protection Agency [EPA] National Institutes of Environmental Health Sciences [NIEHS] National Toxicology Program [NTP] U.S. Food and Drug Administration [FDA] Tox21 Assay Overview: Nuclear steroid hormone receptors are involved in many biological processes including inflammatory responses, cell proliferation, and apoptosis. Environmental factors or compounds disrupting these nuclear receptor pathways and gene expression may promote susceptibility to immunotoxicants and autoimmune diseases. One important group of these expression factors are the retinoid-related orphan receptors. To assess compounds that may interfere with the retinoid-related orphan receptor gamma (ROR-gamma) transcription factor, a cell-based luciferase assay was used. The CHO cell-based assay utilizes a TET-inducible ROR expression factor and ROR response element-LUC reporter gene. Reporter gene activity was induced using Doxycycline Hyclate and measured after 16 hr incubation. Tet-on ROR gamma CHO cells were used to screen against the Tox21 10K compound library for ROR gamma antagonists by quantification of decreased reporter gene activity in terms of decreased luminescence.
Tox21 Assay Protocol Summary: Tet-on ROR gamma CHO cells were dispensed at 1,000 cells in 4 uL of culture medium per well into white wall/solid bottom 1536-well plates using a Multidrop Combi (Thermo Scientific, Waltham, MA) dispenser. Following incubation at 37 C and 5% CO2 for 4 hr, 23 nL of compounds dissolved in DMSO, positive controls or DMSO only were transferred by a Pintool station (Kalypsys, San Diego, CA) and after 2 hr incubation at 37 C, one ul of 1 uM (final concentration) of Doxycycline Hyclate was added to all the wells by using a Flying Reagent Dispenser (FRD) (Aurora Discovery, San Diego, CA). After 16 hr incubation at 37 C and 5% CO2, 5 uL of ONE-Glo reagent (Promega Corporation, Madison, WI) was added to each assay plate using FRD. After 30 min incubation at room temperature, luminescence was quantified on a ViewLux plate reader (Perkin Elmer, Waltham, MA).
% is scaled to controls: 0 for no effect and ±100 for the full control effect; potency is read from the fitted curve at half-maximal effect.

| SMILES | activity change, negative = inhibition | Potency |
| --- | --- | --- |
| Cc1cccc(C(C)(C)C)c1O | 3.2% | – |
| CCOC(=O)CC(C)C | 11.9% | – |
| CC(=O)N(CC(=O)N(C)C)c1ccccc1 | 29.3% [at 42.5 µM] | – |
| Cc1ccc(O)c([C@H](CCN(C(C)C)C(C)C)c2ccccc2)c1 | -13.4% [at 42.5 µM] | – |
| NCCCOCCOCCOCCCN | – | 17.2 µM (active) |
| CC(C)CCCC(C)CCO (stereo not given) | -2.56% | – |
| CCCCOC(=O)c1ccccc1C(=O)OCC(CC)CCCC (stereo not given) | 7.76% | – |
| CCOC(=O)[C@H](CCc1ccccc1)N[C@H]1CCc2ccccc2N(CC(=O)O)C1=O | -3.06% [at 42.5 µM] | – |
| COC(=O)C(C)=O | -0.0353% | – |
| CCCCC(CC)COCCCN (stereo not given) | -2.34% | – |
| CCCCCCc1ccc(N)cc1 | 4.22% | – |
| Cc1ccc(C(C)c2ccc(C)c(C)c2)cc1C | -18.2% | – |
| Cc1cccc(OCCOc2cccc(C)c2)c1 | 50.5% | – |
| O=CNc1ccccc1 | 25.5% | – |
| CCCCCC/C=C/C=O | -10.2% | – |
| CCN(CC)C(C)CN1c2ccccc2Sc2ccccc21 (stereo not given) | -13.4% [at 42.5 µM] | – |
| C#CCOC(=O)[C@@H](C)Oc1ccc(Oc2ncc(Cl)cc2F)cc1 | 5.03% | – |
| CC[C@H](C)[C@H](N)C(=O)O | 0.198% [at 42.5 µM] | – |
| C[C@@H](C1=C(CCN(C)C)Cc2ccccc21)c1ccccn1 | -15.2% [at 42.5 µM] | – |
| N#Cc1c(F)cccc1F | 6.77% | – |

| SMILES | activity change, negative = inhibition | Potency |
| --- | --- | --- |
| Oc1ccc(Sc2ccc(O)cc2)cc1 | 10.2% | – |
| c1ccc(OCc2ccc(CCCN3CCOCC3)cc2)cc1 | -1.75% [at 42.5 µM] | – |
| Cc1ccc2c(ccc3ccccc32)c1 | 103% | – |
| CC(C)CCCCCCOC(=O)c1ccc(C(=O)OCCCCCCC(C)C)c(C(=O)OCCCCCCC(C)C)c1 | 1.1% | – |
| Cc1nc2ccccc2n1Cc1ccc(Cl)cc1 | – | 2.66 µM (active) |
| O=C(O)COC(=O)Cc1ccccc1Nc1c(Cl)cccc1Cl | -0.266% [at 42.5 µM] | – |
| COCCO | 2.03% | – |
| CC/C(=C\C(=N/O)C(N)=O)C(C)[N+](=O)[O-] (stereo not given) | 17.3% | – |
| CCCCOc1cc(C(=O)OCCN(CC)CC)ccc1N | -14.7% [at 42.5 µM] | – |
| Nc1nc(N)c2nc(CNc3ccc(C(=O)N[C@@H](CCC(=O)O)C(=O)O)cc3)cnc2n1 | -4.77% | – |
| O=C(O)C(c1ccc(Cl)cc1)c1ccc(Cl)cc1 | -16.1% | – |
| CC(C)c1ccc2c(C(C)C)cc(C(C)C)c(S(=O)(=O)O)c2c1 | -9.61% | – |
| Cc1cc(C)c(S(=O)(=O)O)cc1N=Nc1cc(S(=O)(=O)O)c2ccccc2c1O | -7.48% | – |
| COc1ccc([C@@H]2Sc3ccccc3N(CCN(C)C)C(=O)[C@@H]2OC(C)=O)cc1 | -9.75% [at 42.5 µM] | – |
| O=C(Nc1ccccc1)OCC(CN1CCCCC1)OC(=O)Nc1ccccc1 (stereo not given) | -3.91% [at 42.5 µM] | – |
| CCCCCCCCCCCCC(=O)O | 20.4% | – |
| CCCc1ccccc1 | -18.4% | – |
| CCCCCCCCCC=O | 3.79% | – |
| COCCOCCOCCOCCOC | -14.7% | – |
| Cc1ccccc1N=Nc1ccc(N=Nc2c(O)ccc3ccccc23)c(C)c1 | 63% [at 42.5 µM] | – |
